Bioassay records from PubChem.
L3MBTL1 inh: L3MBTL1 (human) inhibition. Q9Y468. AlphaScreen L3MBTL1–H3K9me1 peptide binding. Potency, µM (series often up to 57.1 µM), most hits filed as inhibitors. 230,000 compounds, 0.66% hits. AID 485360; also: nearly all actives have a fitted effect of over 60% in size
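L3MBTL1 50 nM + b-AHA-H3(1-15)K9me1 75 nM, 30 min RT; compound added, 30 min RT; streptavidin donor/Ni-chelate acceptor beads 10 ug/mL each final, 30 min RT dark; AlphaScreen read.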
JMJD2A Tudor: JMJD2A Tudor domain (human) inhibition; O75164; AlphaScreen JMJD2A-Tudor / H3K4me3 peptide binding; Potency, µM (doses to about 114 µM), hits mostly inhibitors; 390,000 compounds, 4.4% hits; also: nearly all actives have a fitted effect of over 50% in size
HP1b chromo inh: inhibitors of HP1-beta chromodomain binding to methylated histone tails. P83916. AlphaScreen HP1-beta / biotin-H3K9me3 peptide binding. Potency, µM (top dose mostly 114 µM), actives largely listed as inhibitors. 390,000 compounds, 0.56% hits; also: nearly all actives have a fitted effect of over 70% in size
Target sequence (P83916 whole entry, looked up): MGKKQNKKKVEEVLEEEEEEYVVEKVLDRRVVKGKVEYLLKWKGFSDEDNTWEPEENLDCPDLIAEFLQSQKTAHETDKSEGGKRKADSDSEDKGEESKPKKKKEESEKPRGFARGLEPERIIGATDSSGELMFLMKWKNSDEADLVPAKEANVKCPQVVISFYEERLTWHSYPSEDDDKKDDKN
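AlphaScreen: HP1-beta (50 nM) preformed 30 min with biotin-H3(1-18)K9me3 peptide (50 nM) in PBS pH 7.4, 0.01% Tween-20. Compound added for 30 min at RT, then streptavidin donor/nickel chelate acceptor beads (10 ug/mL) for 30 min.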
G9a block: blocks human histone lysine methyltransferase G9a; Q96KQ7; G9a H3K9 monomethylation, AlphaScreen, 2 h; Potency, µM (series often up to 102 µM), actives largely listed as inhibitors; 350,000 compounds, 8.8% hits; also: nearly all actives have a fitted effect of over 75% in size
Target sequence (Q96KQ7 913-1193 limits assumed): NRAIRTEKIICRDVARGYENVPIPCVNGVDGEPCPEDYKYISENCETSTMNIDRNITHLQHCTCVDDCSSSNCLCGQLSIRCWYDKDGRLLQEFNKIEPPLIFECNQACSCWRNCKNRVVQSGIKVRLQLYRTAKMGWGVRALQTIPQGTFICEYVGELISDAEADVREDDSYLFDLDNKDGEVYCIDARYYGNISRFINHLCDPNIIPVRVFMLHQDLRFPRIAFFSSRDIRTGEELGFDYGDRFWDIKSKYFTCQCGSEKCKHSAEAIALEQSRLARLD
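AlphaScreen detection with an anti-monomethyl H3K9 antibody quantified product after a 2 h room-temperature reaction containing 500 nM biotinylated H3K9 peptide, 20 µM SAM and 20 nM enzyme, which had been preincubated 15 min with compound.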
BAZ2B inh: blocks human BAZ2B; Q9UIF8; AlphaScreen BAZ2B-H3K14Ac peptide displacement; Potency, µM (titrated, usually from 114 µM), hits mostly inhibitors; 360,000 compounds, 4.4% hits; also: nearly all actives have a fitted effect of over 60% in size
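Multi-concentration screen (max 110 uM) measuring displacement of acetylated histone H3 peptide from BAZ2B by AlphaScreen, using 50 nM protein, 50 nM peptide and 10 ug/mL streptavidin donor plus Ni-chelate acceptor beads.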
A number is an active result; ! = not confirmed by another sample; [ ] = remark or other dose. Hits are enriched below; roughly 11% of the tested compounds scored in any of these assays. Calls follow the shape of the dose curve; as a rule, active = well fitted inhibition curve with a large enough effect; inconclusive = small, poorly fitted or top-dose-only effect; inactive = no such curve, though single readings can be large or run the other way.

What do the screens show for `C[C@]12C=CC(=O)N[C@@H]1CC[C@@H]1C2CC[C@]2(C)C(C(=O)Nc3cc(C(F)(F)F)ccc3C(F)(F)F)CC[C@@H]12` (stereo partly drawn)?
G9a block: inactive

What do the screens show for `OCCN1CCN(c2ncnc3c2c(-c2ccccc2)cn3-c2ccc(Br)cc2)CC1`?
JMJD2A Tudor: 35µM; HP1b chromo inh: inactive; G9a block: 35µM; BAZ2B inh: 45µM

What do the screens show for `CCN(CC)Cc1c(C(=O)N/N=C/c2ccccn2)nnn1-c1nonc1N`?
JMJD2A Tudor: inconclusive; HP1b chromo inh: inactive; G9a block: inconclusive; BAZ2B inh: 11µM

Results for Cc1cc(C(=O)NNc2ccc(C(C)C)cc2)n(C(C)(C)C)n1 ?
JMJD2A Tudor: inconclusive; HP1b chromo inh: inactive; G9a block: 7.9µM; BAZ2B inh: inconclusive

How did COc1ccc(NC(=O)CSc2nnc(N)s2)cc1 do in these assays?
L3MBTL1 inh: inactive; JMJD2A Tudor: inactive; HP1b chromo inh: inactive; G9a block: 79.4µM!; BAZ2B inh: inactive

Results for CC(C)Sc1nc(-c2ccccc2)cc(=O)[nH]1 ?
L3MBTL1 inh: inactive; JMJD2A Tudor: inactive; HP1b chromo inh: inactive; G9a block: 35µM; BAZ2B inh: inactive

What do the screens show for `O=C(NN1C(=O)c2ccccc2C1=O)C1C2CCCCC21` (stereo not drawn)?
L3MBTL1 inh: inactive; JMJD2A Tudor: inactive; HP1b chromo inh: inactive; G9a block: 2.8µM; BAZ2B inh: inactive

What do the screens show for `Cc1cccc(NC(=O)c2sc3nc4n(c(=O)c3c2C)N=C(c2ccc(F)cc2)CS4)c1C`?
JMJD2A Tudor: inactive; HP1b chromo inh: inactive; G9a block: inactive; BAZ2B inh: inactive

Results for O=C1NC(c2cc(Cl)cc([N+](=O)[O-])c2O)Nc2ccccc21 (stereo not drawn) ?
L3MBTL1 inh: inactive; JMJD2A Tudor: inconclusive; HP1b chromo inh: inactive; BAZ2B inh: 40µM

How did COc1cc(-c2n[nH]c(=S)n2-c2cc(C(F)(F)F)ccc2Cl)cc(OC)c1OC do in these assays?
L3MBTL1 inh: inactive; JMJD2A Tudor: inactive; HP1b chromo inh: inactive; G9a block: inconclusive; BAZ2B inh: inactive

What do the screens show for `CCC1CC=CC2C1C(=O)N(Cc1ccccc1)C2c1cccc([N+](=O)[O-])c1` (stereo not drawn)?
JMJD2A Tudor: inactive; HP1b chromo inh: inactive

How did CC(=O)N1CCN(c2ccc(NCc3cccc4ccccc34)cc2)CC1 do in these assays?
L3MBTL1 inh: inactive; JMJD2A Tudor: 22µM; HP1b chromo inh: inconclusive; G9a block: 8.9µM; BAZ2B inh: 32µM

What do the screens show for `O=[N+]([O-])c1ccc(CN2CCCCCC2)cc1`?
L3MBTL1 inh: inactive; JMJD2A Tudor: inactive; HP1b chromo inh: inactive; G9a block: inconclusive; BAZ2B inh: inactive

What do the screens show for `Cc1ccc(S(=O)(=O)/C=C/C#N)cc1`?
G9a block: 1.6µM

What do the screens show for `O=C(NCc1ccccc1)[C@]1(C(F)(F)F)C[C@H](CCC2CCCCC2)CCCO1`?
JMJD2A Tudor: inactive; HP1b chromo inh: inactive

How did Cc1c(-n2cc(C(=O)c3cc(Br)ccc3O)cc(C#N)c2=O)c(=O)n(-c2ccccc2)n1C do in these assays?
JMJD2A Tudor: inactive; HP1b chromo inh: inactive; G9a block: inactive; BAZ2B inh: inactive

Results for O=c1c(-c2ccccc2)nc2cnc(N3CCOCC3)nc2n1Cc1ccc(F)cc1 ?
G9a block: inactive[0.501 µM]

What do the screens show for `O=C1c2ccccc2NC(c2cccs2)N1O` (stereo not drawn)?
L3MBTL1 inh: inactive; JMJD2A Tudor: inconclusive; HP1b chromo inh: inactive; G9a block: 32µM; BAZ2B inh: inactive

Results for CCOCCCN1CN(S(=O)(=O)c2ccc(Cl)cc2)c2nc3ccccc3nc21 ?
L3MBTL1 inh: inactive; JMJD2A Tudor: inactive; HP1b chromo inh: inactive; G9a block: inactive[0.501 µM]; BAZ2B inh: inconclusive

How did Cc1ccc(OCC(=O)N(Cc2ccco2)Cc2ccco2)cc1C do in these assays?
JMJD2A Tudor: inconclusive; HP1b chromo inh: inactive; G9a block: inconclusive; BAZ2B inh: inactive

How did COc1cc(CC2COC(c3ccc(O)c(OC)c3)C2COC(C)=O)ccc1O (stereo not drawn) do in these assays?
JMJD2A Tudor: 50.1µM; HP1b chromo inh: inconclusive; G9a block: inconclusive; BAZ2B inh: 39.8µM

How did O=C(CSc1ccccc1C(=O)O)NC1CCCCCC1 do in these assays?
L3MBTL1 inh: inactive; JMJD2A Tudor: 10µM; HP1b chromo inh: inactive; G9a block: inactive; BAZ2B inh: inactive

How did O=C(Nc1nnc(-c2ccco2)s1)C1CCN(S(=O)(=O)c2ccc(Cl)cc2)CC1 do in these assays?
L3MBTL1 inh: inactive; JMJD2A Tudor: inactive; HP1b chromo inh: inactive; G9a block: inactive; BAZ2B inh: inactive

What do the screens show for `Cc1ccc(-c2cc(C(=O)Nc3c(C(=O)c4ccc(C)c(F)c4)oc4ccccc34)no2)cc1`?
JMJD2A Tudor: inactive; HP1b chromo inh: inactive; G9a block: inactive; BAZ2B inh: inactive

What do the screens show for `CCCC(=O)N1c2ccccc2-c2nnc(SC)nc2OC1c1sccc1C` (stereo not drawn)?
JMJD2A Tudor: inactive; HP1b chromo inh: inactive; G9a block: inconclusive; BAZ2B inh: inconclusive

Results for Cc1[nH][nH]c(=O)c1C(c1c(C)[nH][nH]c1=O)c1cn(Cc2ccc(Cl)c(Cl)c2)c2ccccc12 ?
L3MBTL1 inh: inconclusive; JMJD2A Tudor: 50µM; HP1b chromo inh: inconclusive; G9a block: 8.9µM; BAZ2B inh: 28µM

Results for O=C(Cn1nc(Cc2cccnc2)c2ccccc2c1=O)Nc1ccc(F)c(Cl)c1 ?
JMJD2A Tudor: inactive; HP1b chromo inh: inactive; G9a block: inactive; BAZ2B inh: inactive

What do the screens show for `Cc1ccc2ncnc(NCc3ccco3)c2c1`?
JMJD2A Tudor: inactive; HP1b chromo inh: inactive

Results for CCOc1ccccc1NC(=O)N1CCC2(CC1)Oc1ccccc1C(=O)N2Cc1ccccc1F ?
JMJD2A Tudor: inactive; HP1b chromo inh: inactive; G9a block: inactive; BAZ2B inh: inactive

How did CCOc1ccc(C(=O)OCc2cc(=O)n3nc(C4CCCCC4)sc3n2)cc1 do in these assays?
JMJD2A Tudor: inactive; HP1b chromo inh: inactive; G9a block: inactive; BAZ2B inh: inactive

How did Cc1ccc(-n2c(=O)c3ccc(C(=O)NCc4ccccc4Cl)cc3n(CC(=O)Nc3cccc(F)c3)c2=O)cc1 do in these assays?
JMJD2A Tudor: inactive; HP1b chromo inh: inactive; G9a block: inactive

Results for Cc1ccc(F)cc1NC(=O)COC(=O)c1ccc(S(C)(=O)=O)c([N+](=O)[O-])c1 ?
JMJD2A Tudor: inactive; HP1b chromo inh: inactive

Results for Brc1ccc(-c2ccc(CNCCSc3nnnn3-c3ccccc3)o2)cc1 ?
JMJD2A Tudor: inactive; HP1b chromo inh: inactive; G9a block: 15.8µM; BAZ2B inh: 20µM
